Rows were chosen to be rich in hits. Some 2.8% of all compounds tested hit in one or more screens of this group.
IDE act = IDE (human) activation, cell-based | AID 493087 | activation, % at 5.96 µM | 340,000 compounds, 0.073% hits | HEK cells, FAbeta-B cleavage, fluorescence polarization; 0% vehicle, 100% cell-free pure enzyme wells | P14735;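 active = activation above the mean of all tested compounds plus 3 SD, set per screening campaign, cut at about 17% in these data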
Exocytosis inh = blocks lytic granule exocytosis; TALL-104 LAMP-1 surface exposure, flow cytometry; cells stimulated with thapsigargin and PMA; inhibition, % at 10 µM; 360,000 compounds, 0.66% hits; AID 651702;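 active = inhibition above about 55%, limit read from the data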
PP1 inh = blocks human PP1-alpha phosphatase, a PP5 counter-screen | inhibition, % at 6.7 µM | 320,000 compounds, 0.9% hits | purified PP1alpha, OMFP fluorescence;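 active = inhibition above the mean inhibition of all tested compounds plus 3 SD, computed separately for each screening campaign, cut at about 15% in these data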
SKKanGAS inh = blocks kanamycin growth of S. pyogenes SKKanGAS strain; inhibition, % at 7.5 µM; AID 1662; 300,000 compounds, 1.3% hits; BacTiter-Glo, 6 h;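 active = mean replicate score, as percent of positive control median, at least 50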;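 also: strain carries kanamycin resistance gene driven by streptokinase promoter and grows in 40 µg/ml kanamycin; loss of luminescence reflects streptokinase promoter inhibition or plain growth inhibition; 0% = median of DMSO wells and 100% = positive control at its reference dose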
PP5 primary = PP5 (human) phosphatase inhibition. P53041. AID 1987. inhibition, % at 6.7 µM. purified PP5c, OMFP substrate fluorescence. 320,000 compounds, 0.18% hits;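 active = inhibition above the campaign's mean inhibition across all tested compounds plus 3 SD, cut at about 9.5% in these data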;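 also: 0% = DMSO only and 100% = 100 µM cantharidin control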
Target sequence (P53041 whole entry, looked up): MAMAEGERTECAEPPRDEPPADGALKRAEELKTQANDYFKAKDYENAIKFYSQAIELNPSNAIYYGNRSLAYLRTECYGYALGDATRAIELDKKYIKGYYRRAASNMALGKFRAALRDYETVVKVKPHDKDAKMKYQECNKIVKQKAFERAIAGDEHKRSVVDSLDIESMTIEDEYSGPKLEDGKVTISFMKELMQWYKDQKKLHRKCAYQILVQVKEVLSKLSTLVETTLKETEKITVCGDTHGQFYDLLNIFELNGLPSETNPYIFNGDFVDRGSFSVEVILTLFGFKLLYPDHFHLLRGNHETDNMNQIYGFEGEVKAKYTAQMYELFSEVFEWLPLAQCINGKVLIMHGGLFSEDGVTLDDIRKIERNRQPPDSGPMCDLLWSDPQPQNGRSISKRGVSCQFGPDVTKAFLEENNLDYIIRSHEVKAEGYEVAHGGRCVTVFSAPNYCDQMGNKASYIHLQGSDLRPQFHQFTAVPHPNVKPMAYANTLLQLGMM
IDE cell inh = cellular human IDE inhibition; HEK cells, FAbetaB cleavage, fluorescence polarization; inhibition, % at 5.59 µM; 320,000 compounds, 0.41% hits; AID 434962;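 active = percent inhibition above the average of all tested compounds plus 3 SD, set per screening campaign, cut at about 16% in these data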;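 also: IDE supplied by intact live HEK cells; FP after avidin binding of uncleaved biotin substrate so inhibition keeps polarization high; 0% = DMSO wells and 100% = 60 µM reference IDE inhibitor Ii1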
Exocytosis CP01 = blocks lytic granule exocytosis; inhibition, % at 10 µM; shares compounds with Exocytosis inh; TALL-104 cells, LAMP-1 externalization, flow cytometry; stimulated with PMA plus thapsigargin; AID 651954; 1,500 compounds, 11% hits; in the data active = inhibition above about 60%;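 also: 0% = stimulated vehicle wells and 100% = unstimulated wells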
* hit, by the source's call; u = inconclusive; x = no result shown.

SMILES	IDE act	Exocytosis inh	PP1 inh	SKKanGAS inh	PP5 primary	IDE cell inh	Exocytosis CP01
COC(=O)c1sc(N2C(=O)C(O)=C(C(=O)c3ccc(C)o3)C2c2ccc(OC)c(OC)c2)nc1C (stereo not given)	3	9	x	36	x	x	x
COc1ccc(S(=O)(=O)N(C)C)cc1NC(=O)CCCSc1ccccc1	0	95*	-2	-3	0	5	-5
Cc1ccc(C(=O)NCC(=O)N/N=C/c2sccc2C)cc1[N+](=O)[O-]	2	-4	1	-1	0	2	x
COC(=O)N/N=C/c1cc(Cl)cc(Cl)c1OCc1ccc(F)cc1	4	0	5	8	-2	2	x
C=CCN1C(=O)C(CC(=O)Nc2ccc(OCCC)cc2)N(CCCN2CCN(Cc3ccccc3)CC2)C1=S (stereo not given)	5	58*	0	7	2	1	21
CC(C)CCCN1C(Nc2ccccc2)=NC[C@@H]1CC(C)C	4	-9	-3	2	1	2	x
Cc1cc(C)n(-c2nc(SCCN(C)C)c3c4c(sc3n2)CCCC4)n1	3	70*	4	36	0	-1	33
CN(Cc1cccs1)c1nc(-c2cccnc2)nc2ccccc12	-3	84*	-9	6	5	5	21
COc1ccc(S(=O)(=O)Nc2ccc(O)c3ccccc23)cc1	-5	87*	1	10	2	2	6
COc1ccc(OC)c(NC(=O)C2CCN(S(=O)(=O)c3ccc4c(c3)CC(C)N4C(C)=O)CC2)c1 (stereo not given)	9	0	-3	-1	3	0	x
COc1ccccc1C(=O)Nc1c2c(nn1-c1cccc(C)c1C)CS(=O)(=O)C2	2	71*	0	-6	0	0	-1
Cc1cccc(Cn2nc(C(C)(C)C)cc2C(=O)Nc2ccc(F)cc2)c1	x	56*	5	u	3	-5	0
Cc1cc(CN(C)Cc2c(C(=O)N3CCCCCCC3)nc3ccc(Cl)cn23)n[nH]1	0	-2	1	5	3	7	x
CC1(OC(=O)CCc2ccccc2)C(=O)C=C2C=C(c3ccc(C#N)cc3)N(C(CO)CO)C=C2C1=O (stereo not given)	3	71*	0	8	3	5	-5
Cc1ccc(S(=O)(=O)N2CCC(=O)N(C(COCc3ccccc3)Cc3ccccc3)CC2)cc1 (stereo not given)	2	90*	2	-2	5	-2	-2
CCOc1cc(/C=C2/C(=N)N3C(=NC2=O)SN=C3S(C)(=O)=O)ccc1OS(=O)(=O)c1ccccc1	-8	6	1	23	0	4	x
CN(CC(=O)NCCc1ccc(F)cc1)Cc1ccc(Br)cc1	-5	70*	3	4	3	-8	-13
CC1CCN(c2ccc3c(c2)S(=O)(=O)c2cccc(C(=O)NC4CCCCC4)c2C3=O)CC1	-8	-4	5	x	1	6	x
C#CCOCCOCCOCCNc1nc(N2CCN(C(=O)CCCCCCCCCCNC(=O)[C@H](CCC(=O)O)n3cc(CCCCCN)nn3)CC2)nc(N2CCN(C(=O)CCCCCCCCCCNC(=O)[C@@H]([C@H](C)O)n3cc(C)nn3)CC2)n1	4	-5	4	x	2	5	x
COc1ccc(N2CCN(c3ncnc4scc(-c5ccc(C)cc5)c34)CC2)cc1	8	80*	5	2	1	-2	-12
COc1ccc(-c2cc(=O)oc3cc(OCC(=O)NCC4CCC(C(=O)O)CC4)ccc23)cc1 (stereo not given)	3	-3	-2	29	3	3	x
C#CCOCCOCCOCCNc1nc(N2CCN(C(=O)CCCCCCCCCCNC(=O)[C@H](CCCCN)n3cc(CCCC(=O)O)nn3)CC2)nc(N2CCN(C(=O)CCCCCCCCCCNC(=O)[C@H](CCCCN)n3cc(CCCC(=O)O)nn3)CC2)n1	-6	-4	1	1	-2	2	x
C=CCOc1ccc(C(=O)c2ccccc2)c(OCC(=O)NC2(C#N)CCCC2)c1	2	61*	7	-3	1	-18	-13
CN(C)S(=O)(=O)c1cccc(NC(=O)COc2ccc(C(=O)c3ccccc3)cc2)c1	0	58*	2	-9	4	5	2
O=C(O)CC(C(=O)O)N1C(=O)/C(=C/C=C/c2ccco2)SC1=S (stereo not given)	-5	-2	11	9	2	1	x
SMILES	IDE act	Exocytosis inh	PP1 inh	SKKanGAS inh	PP5 primary	IDE cell inh	Exocytosis CP01
CCNC(=S)N1CCC(n2cnc3ccccc32)CC1	5	-2	0	23	1	-3	x
O=C(OCc1ccccc1)N(CCCCN(CCCNCc1ccccc1)C(=O)OCc1ccccc1)CCCNCc1ccccc1	6	85*	x	x	x	x	99*
Nc1ccccc1-c1ccc([N+](=O)[O-])cc1	4	-2	x	x	x	x	x
COc1cccc(-c2cc(CC3(O)CCN(CCCc4ccccc4)CC3)on2)c1	5	63*	1	6	1	-2	-11
COc1ccc(CCNCc2cc(C)n(-c3ccc(OC)cc3)c2C)cc1	-1	61*	2	-8	2	0	1
CCN(CC)CCCN(C(=O)c1ccc(Br)cc1)c1nc(-c2ccc(OC)cc2)cs1	4	63*	5	-5	3	6	-9
COc1ccccc1CNC(=O)c1cc(S(=O)(=O)N2CCCCC2)c[nH]1	-4	-2	2	-4	1	7	x
Fc1cccc(Cc2c(-c3ccco3)nc3ccc(Cl)cn23)c1	x	58*	x	x	x	x	-11
CCOc1ccc2nc(C)cc(Nc3cccc([N+](=O)[O-])c3)c2c1	0	90*	-2	2	-1	4	80*
O=C(Nc1cccc2nsnc12)c1ccc(-c2cccc(Cl)c2)o1	1	92*	5	x	0	-3	-6
O=C1N/C(=N\N=C\c2ccc3ncccc3c2)SC1Cc1ccc(SC(F)F)cc1 (stereo not given)	0	-1	5	x	0	0	x
NC(=O)c1cnccc1C=Cc1ccccc1	4	64*	x	x	x	x	-12
CCOC(=O)C1(CCOc2ccccc2)CCN(Cc2ccc(O)cc2)CC1	2	56*	6	-2	0	-1	-5
O=C(N=Nc1c(O)[nH]c2ccc(F)cc12)c1ccc(NS(=O)(=O)c2cccs2)cc1	0	-3	-1	x	1	3	x
CC(C)NC(=O)c1ccccc1NS(=O)(=O)c1ccc(Br)s1	4	59*	x	1	x	x	-13
Cc1ccc2c(c1)C(=O)CC(O)(C(F)(F)F)O2 (stereo not given)	11	-1	-2	-6	-1	-6	x
NC(=O)CSc1nc(O)cc(=O)n1-c1ccccc1	1	-3	-3	-3	-1	-2	x
Cc1ccc(-n2c(CCc3ccccc3)nnc2SCC(=O)NCc2ccccc2)cc1C	1	68*	6	2	4	-5	13
